The supplement of paper PMC3334620
The full ranking holds about 33,000 sequences; the median of “E-score (-0.5 to 0.5)” is about -0.011, and the highest 2% start at about 0.28. Only a selection was taken, and the highest values are over-represented in it overall.

target: T1, Gcr1 (UniProt P07261); assay: PBM E-score (8-mer binding enrichment) (E-score (-0.5 to 0.5)); higher = stronger / more preferred TF binding; conditions: protein concentration: 100 nM; construct: GST-full length
T1 sequence: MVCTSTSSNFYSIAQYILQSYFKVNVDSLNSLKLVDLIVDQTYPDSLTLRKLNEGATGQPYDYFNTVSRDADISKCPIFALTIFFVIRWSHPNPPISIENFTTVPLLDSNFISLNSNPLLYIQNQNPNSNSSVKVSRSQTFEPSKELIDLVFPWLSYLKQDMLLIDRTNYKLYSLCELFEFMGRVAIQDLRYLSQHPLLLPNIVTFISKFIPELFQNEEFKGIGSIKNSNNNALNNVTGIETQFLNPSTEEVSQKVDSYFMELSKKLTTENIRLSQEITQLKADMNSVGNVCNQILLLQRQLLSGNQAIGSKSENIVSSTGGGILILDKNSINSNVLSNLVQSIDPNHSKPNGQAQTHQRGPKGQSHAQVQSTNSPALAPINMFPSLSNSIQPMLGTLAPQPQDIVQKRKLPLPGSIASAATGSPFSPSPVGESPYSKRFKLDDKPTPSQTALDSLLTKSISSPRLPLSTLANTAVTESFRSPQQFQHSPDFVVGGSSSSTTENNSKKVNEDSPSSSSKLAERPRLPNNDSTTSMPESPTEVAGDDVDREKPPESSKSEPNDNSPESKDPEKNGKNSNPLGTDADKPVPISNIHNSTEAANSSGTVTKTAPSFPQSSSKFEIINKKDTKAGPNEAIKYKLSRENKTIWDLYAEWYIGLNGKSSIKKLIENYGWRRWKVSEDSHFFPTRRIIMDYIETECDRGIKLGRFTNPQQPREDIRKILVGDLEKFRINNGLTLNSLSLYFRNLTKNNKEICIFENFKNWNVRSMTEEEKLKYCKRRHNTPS
How it was run: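 GST-tagged yeast TFs (full-length or DNA-binding domain) were made by PURExpress in vitro transcription/translation and applied at about 100-200 nM to universal all-10-mer Agilent arrays. The arrays were made double-stranded by primer extension, on fresh or once-stripped slides. Bound protein was detected with fluorescent anti-GST, and scans were normalised with masliner. Each ungapped eight-base word, pooled with its reverse complement, received an E-score (modified Wilcoxon-Mann-Whitney statistic) from the Universal PBM Analysis Suite.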

| Sequence | PBM E-score |
| --- | --- |
| ATCATAGG | 0.0674 |
| ACACGCAC | 0.0159 |
| AACGGAGG | -0.167 |
| AGAATCCT | 0.252 |
| GGACGCAC | 0.127 |
| CCGGAATC | 0.219 |
| AAACCAAA | 0.066 |
| CAGGAACG | 0.118 |
| GATTCCCA | 0.334 |
| AATAGAGT | 0.0735 |
| CCGGCTTC | 0.358 |
| ACCGAGTC | -0.306 |
| AATTGTTC | 0.0249 |
| GTATCCCA | 0.339 |
| GCTACCAA | 0.179 |
| ACCCTAGT | -0.0547 |
| AAGGCTGC | 0.302 |
| AGGGTGCA | -0.0715 |
| AAGCAGAT | -0.03 |
| CTTCCTAA | 0.294 |
| CGAGGGTC | -0.166 |
| AGGTGCCC | 0.395 |
| GACGCCTC | 0.282 |
| TAATGGCA | 0.295 |
| CGATCAAG | -0.0812 |
| CAGCAGCC | 0.359 |

| Sequence | PBM E-score |
| --- | --- |
| GAGGACAC | -0.225 |
| ACCGCCAT | -0.181 |
| TGGCGCAA | -0.0289 |
| ACGAAGCA | -0.12 |
| GGTCGATA | -0.135 |
| ACTTCCTA | 0.245 |
| CCTATTGC | -0.0151 |
| ATCCTGTA | 0.28 |
| GCAGAGAA | -0.0151 |
| AGCTTCGC | 0.173 |
| AATAGACT | 0.0888 |
| ATTTCGGC | 0.141 |
| CGGATGTC | 0.0736 |
| CATTGGAA | 0.106 |
| CATTCCAC | 0.0952 |
| AACTGGCA | 0.0707 |
| CCGGATTC | 0.313 |
| AAGCTTCT | 0.184 |
| AGACGCGA | 0.214 |
| ATGGCTGC | 0.168 |
| CGGATCCA | 0.235 |
| GCATCCCA | 0.309 |
| GACTGGCA | -0.0492 |
| ACTAATGC | 0.0263 |
| GGAGCGGA | 0.187 |
| CACCGGTC | -0.271 |

| Sequence | PBM E-score |
| --- | --- |
| GCTCGAGA | -0.166 |
| ACAGGCAG | 0.252 |
| CACTCTGG | 0.0408 |
| GTCATTAA | 0.0346 |
| ACATCCGA | -0.104 |
| ATCCGACA | -0.019 |
| ACGGGAAT | 0.111 |
| ACTGGGAT | 0.0877 |
| GATGCCCC | 0.248 |
| GATTCCCC | 0.289 |
| ATAGTAGG | 0.051 |
| GATCCTGA | 0.0899 |
| AGTGGTGA | 0.0333 |
| CACGGAAC | 0.0756 |
| ACCTGTAT | 0.322 |
| AGTTTAAT | 0.0173 |
| CCTAAAGG | 0.0292 |
| CGACCCCC | -0.203 |
| GAGCGACA | -0.0391 |
| CACTGGAC | 0.0576 |
| GTCACCAA | 0.0813 |
| AATTTTGG | 0.287 |
| GGTGGGGA | 0.345 |
| AGGCCGCG | 0.0497 |
| CACATCCA | 0.0944 |
| AATAGAGG | 0.297 |

| Sequence | PBM E-score |
| --- | --- |
| AACAAGTG | 0.0405 |
| GATGGGAA | 0.123 |
| ATCACTCC | -0.0513 |
| AAATAGGA | 0.335 |
| CAACCCAG | 0.00319 |
| ATTCCGTC | 0.0616 |
| AAGCTTCG | 0.129 |
| ATTACAGG | 0.355 |
| CCATCTAA | 0.0606 |
| GGATTCCC | 0.418 |
| CTTCCTCA | 0.264 |
| ACTCCTTA | 0.0309 |
| TAGCCTGA | -0.232 |
| CGGAATCA | 0.0684 |
| CCGGCATA | 0.0787 |
| AAACCAAC | 0.0391 |
| GGCAGCAC | -0.0566 |
| CCGGCAAC | 0.318 |
| ATGGATGA | -0.0514 |
| GACTGGAC | 0.0539 |
| CGGGATTC | 0.39 |
| AGCACTAA | -0.0258 |
| ACCCAAAT | 0.233 |
| ATTTTAGC | 0.0912 |
| ACGAAGAT | 0.00119 |
| GCCACTAC | 0.305 |

| Sequence | PBM E-score |
| --- | --- |
| TGAGAAAA | 0.0932 |
| ACCGCGGC | 0.143 |
| ATCGATCC | -0.0388 |
| GTGACATA | 0.217 |
| CGTGAACG | 0.0112 |
| AGAGGTAT | 0.196 |
| AGTGCCGA | -0.0356 |
| CGACCCAC | -0.0741 |
| GAACAACC | -0.0951 |
| ACCTGAGA | -0.038 |
| CGGCTGGA | 0.0497 |
| ACTGCCAC | 0.101 |
| ATGGTTGC | 0.274 |
| ATAAGCTA | -0.078 |
| ACCGTGGG | -0.00593 |
| GATAGGAA | 0.208 |
| GGGATCCC | 0.419 |
| CCGAACTC | -0.0172 |
| AGGTGCCG | 0.22 |
| AACTTCCT | 0.376 |
| ATTTTAGG | 0.249 |
| AAAAAGCT | -0.183 |
| CGCGGGGA | 0.0382 |
| GCGGTTCC | 0.314 |
| AGTGCTTC | -0.0411 |
| ACCGCTTG | -0.0218 |

| Sequence | PBM E-score |
| --- | --- |
| CGGTCCAC | -0.225 |
| CCCGGGGC | 0.0219 |
| TGGCGCCA | 0.37 |
| CAAGCCCC | -0.18 |
| CCGCGAGC | -0.0368 |
| ACAAAGAG | -0.078 |
| AATTGTTA | 0.116 |
| CACGTGCC | -0.121 |
| CCGCAACA | -0.0641 |
| AGGGACCC | -0.0366 |
| GTCAGGTA | 0.091 |
| CAGGAAGG | 0.184 |
| ACGGCGCC | 0.312 |
| AGGAAGCA | 0.13 |
| ACTACGGG | 0.00638 |
| GACTTCAA | -0.0566 |
| ACCTATAA | 0.0515 |
| GAGGAAGA | 0.171 |
| AAGTGAAC | -0.0708 |
| ATGGTTCC | 0.0654 |
| AGGTAGTC | 0.072 |
| AGTAACCG | 0.184 |
| TTGTGAAA | 0.0169 |
| CGGTATCC | 0.282 |
| GGAATTCC | 0.426 |
| GCGTCCCA | 0.282 |

| Sequence | PBM E-score |
| --- | --- |
| AAAATGGG | 0.29 |
| GGATCCCC | 0.362 |
| CTAGTGTA | 0.127 |
| TGCGCCCA | 0.0933 |
| CTTTAGGA | 0.249 |
| TGAACCCA | 0.0317 |
| GACCCCCC | -0.241 |
| TACCACTA | 0.365 |
| GCCATCCA | 0.086 |
| TGGAACCA | 0.357 |
| CCATCCAC | -0.0219 |
| GTCCGAAA | 0.212 |
| ACTGCAAG | -0.185 |
| GCGTCTCC | 0.317 |
| ACAGAGGT | 0.0543 |
| AAACAGGA | 0.363 |
| CCTTCCGA | -0.12 |
| AGAAAACC | -0.0435 |
| GTGGGGTA | 0.286 |
| ATGTGAAA | -0.0826 |
